# Assay results reported in PubChem BioAssay AID651871 (Sanford-Burnham Center for Chemical Genomics, 2012).
# Test system: H9c2
# Assay: cardiomyocyte survival under oxidative or metabolic stress – cell-based, panel, H9c2 and HL-1, ATP luminescence, set 2, SAR follow-up (AID 651871);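 further: cells exposed to stressor for 2 h before ATP readout; reference of the scale not given here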
# Settings: H9c2/HL-1 cardiomyocytes, H2O2 oxidative stress, with H2O2, run 2, at 39.5 µM (top of the series)
compound,measurement,value
COc1ccc2c(c1OC)C(=O)N1c3ccccc3C(=O)N(Cc3cccc(Cl)c3Cl)C21 (stereo unspecified),activity (protection/inhibition),48.1%
